We go through 37 compounds from PubChem BioAssay (NCI).

Molecules are shown by their SMILES. Values joined by “and” are separate entries in the source; they are usually repeats but may differ in a detail not shown here. Equal entries are not always repeated. Compounds without any hit were thinned out: in the full panel of roughly 83,000, 20% have a hit.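 Negative percent growth values reflect cell death: -40 means 40% of the cells present at the start died, and -100 means all died.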 Unmarked numbers belong to inactive results. Active and inactive are the calls of the source. The calls were made as follows: active = growth percent below 10; inactive = the rest.

The test system of the first assay is SF-295 CNS. As to the kind of experiment: NCI-60 one-dose screen, 48 h (100 = growth as untreated, 0 = no growth, -100 = all killed). The conditions noted are these: 10 µM unless noted.
Take `O=C(O)C(Br)CBr` (stereo unspecified): the growth was 98.1%. `COC(=O)CCP(CCC(=O)OC)c1ccccc1`: the growth is 99.4%. Same read-out and setting: the figure for `COc1ccc(N)cc1N` is 105%; for `CC1=C(C)C(=O)O[C@@H]([C@](C)(O)[C@]2(O)CC[C@@]3(O)[C@@H]4C[C@H]5O[C@]56CC=CC(=O)[C@]6(C)[C@H]4CC[C@]23C)C1` it is 4.3% (active).

For the compound `COc1ccc(N)cc1OC`, the growth was 93.9%. Same read-out and setting: the figure for `O=C(O)c1ccc(=O)[nH]c1` is 113% and 96.2%. Same read-out and setting: the figure for `O=S(=O)(F)c1cccc(Cl)c1C[P+](c1ccccc1)(c1ccccc1)c1ccccc1` is 92.3%; for `O=C(O)CNCP(=O)(O)O` it is 107%. As for `CCCCOC(N)=O`, the growth is 105%. Same read-out and setting: as for `c1ccc(CCN2CCCCC2)nc1`, the figure is 98%. With `O=[N+]([O-])c1cc(Br)c(O)c(Br)c1`, the growth was 100%. Still for that read-out and setting: the figure for `OCCN=Cc1c[nH]c2ccccc12` is 89.9%; for `CC1=C2[C@H]3OC(=O)[C@@H](C)[C@@H]3CC[C@@]2(C)C=CC1=O` it is 106%. Same read-out and setting: the figure for `CCOC(=O)c1ccccc1C(=O)OCC` is 83.5%; for `CC(Oc1ccc(-c2ccccc2)cc1)C(=O)O` (stereo unspecified) it is 102%. Take `O=[N+]([O-])c1ccc(CI)cc1`: the growth is 110%. Still for that read-out and setting: as for `CN1[C@@H](CC(=O)c2ccccc2)CCC[C@H]1CC(=O)c1ccccc1`, the figure is 97.2%; as for `O=S1(=O)OCCO1`, 98.3%; as for `Cc1cc[n+](CCc2ccccc2)cc1`, 111% and 97.7%.

`CN1C2CCC1[C@@H](COC(=O)c1ccccc1)[C@@H](O)C2` (stereo partly specified): the growth is 112%. `O=C1NC(=O)C(=C/C=C/c2ccccc2)C(=O)N1`: the growth was 97.8%. Same read-out and setting: the figure for `Cc1cc(N)ccc1N` is 108%. Turning to `COC(=O)C1=CO[C@@H](C)[C@@H]2CN3CCc4c([nH]c5cc(OC)ccc45)[C@@H]3C[C@H]12`, the growth was 117%. Still for that read-out and setting: as for `NC1CN2CCC1CC2` (stereo unspecified), the figure is 95.9%; as for `Cc1ccc(C(=O)O[C@H](C(=O)O)[C@H](OC(=O)c2ccc(C)cc2)C(=O)O)cc1`, 118%. With `C=CC1CN2CCC1CC2C(O)c1ccnc2ccccc12` (stereo unspecified), the growth is 121%. For `COC12CC3C4=CCOC5CC(=O)N6c7ccccc7C1(CCN2C4)C6C53` (stereo unspecified), the growth was 111%. Still for that read-out and setting: as for `CC1(C)CN=C(NN=C(/C=C/c2ccc(C(F)(F)F)cc2)/C=C/c2ccc(C(F)(F)F)cc2)NC1`, the figure is -70.8% (active); as for `CC1=CC(=O)CCC12CCOC2=O` (stereo unspecified), 95.8%. On to `COc1cc(-c2ccc(N)c(OC)c2)ccc1N`, for which the growth was 104%. Same read-out and setting: the figure for `O=C(O)c1cc([N+](=O)[O-])cc([N+](=O)[O-])c1` is 101%; for `ClCc1ccc(Cl)c(Cl)c1` it is 94.4%; for `CCC(=O)C(CC(C)[N+](C)(C)C)(c1ccccc1)c1ccccc1` (stereo unspecified) it is 95.3%. On the same count and under the same terms, as for `CNC(=O)CCl`, the figure is 105%.

The test system of another assay is SF-539 CNS. Described as above. The conditions noted are these: 10 µM unless noted.
For `O=C(O)C(Br)CBr` (stereo unspecified), the growth is 98.5%. The same measure, in the same setting: as for `COC(=O)CCP(CCC(=O)OC)c1ccccc1`, the figure is 101%; as for `COc1ccc(N)cc1N`, 92.8%. Same read-out and setting: as for `CC1=C(C)C(=O)O[C@@H]([C@](C)(O)[C@]2(O)CC[C@@]3(O)[C@@H]4C[C@H]5O[C@]56CC=CC(=O)[C@]6(C)[C@H]4CC[C@]23C)C1`, the figure is -10.1% (active); as for `COc1ccc(N)cc1OC`, 110%; as for `O=C(O)c1ccc(=O)[nH]c1`, 89.5% and 98.2%. Regarding `O=S(=O)(F)c1cccc(Cl)c1C[P+](c1ccccc1)(c1ccccc1)c1ccccc1`, the growth was 103%.

As to `O=[N+]([O-])c1c(Cl)cc(Cl)c([N+](=O)[O-])c1Cl`, the growth is 110%.

As for `O=C(O)CNCP(=O)(O)O`, the growth was 115%.

Regarding `CCCCOC(N)=O`, the growth was 109%. For `c1ccc(CCN2CCCCC2)nc1`, the growth is 102%. On the same count and under the same terms, as for `O=[N+]([O-])c1cc(Br)c(O)c(Br)c1`, the figure is 108%; as for `OCCN=Cc1c[nH]c2ccccc12`, 99.4%.

Regarding `CC1=C2[C@H]3OC(=O)[C@@H](C)[C@@H]3CC[C@@]2(C)C=CC1=O`, the growth was 83.3%.

Consider `CCOC(=O)c1ccccc1C(=O)OCC`, for which the growth was 107%. Still for that read-out and setting: as for `CC(Oc1ccc(-c2ccccc2)cc1)C(=O)O` (stereo unspecified), the figure is 99.6%; as for `O=[N+]([O-])c1ccc(CI)cc1`, 56.9%; as for `CN1[C@@H](CC(=O)c2ccccc2)CCC[C@H]1CC(=O)c1ccccc1`, 111%. Still for that read-out and setting: as for `O=S1(=O)OCCO1`, the figure is 95.1%. Consider `Cc1cc[n+](CCc2ccccc2)cc1`, for which the growth was 97.5% and 107%. `CN1C2CCC1[C@@H](COC(=O)c1ccccc1)[C@@H](O)C2` (stereo partly specified): the growth is 103%. The same measure, in the same setting: the figure for `O=C1NC(=O)C(=C/C=C/c2ccccc2)C(=O)N1` is 27.4%. Turning to `Cc1cc(N)ccc1N`, the growth is 95.8%. The same measure, in the same setting: as for `COC(=O)C1=CO[C@@H](C)[C@@H]2CN3CCc4c([nH]c5cc(OC)ccc45)[C@@H]3C[C@H]12`, the figure is 104%; as for `NC1CN2CCC1CC2` (stereo unspecified), 95.6%. Still for that read-out and setting: the figure for `Cc1ccc(C(=O)O[C@H](C(=O)O)[C@H](OC(=O)c2ccc(C)cc2)C(=O)O)cc1` is 102%; for `C=CC1CN2CCC1CC2C(O)c1ccnc2ccccc12` (stereo unspecified) it is 121%; for `COC12CC3C4=CCOC5CC(=O)N6c7ccccc7C1(CCN2C4)C6C53` (stereo unspecified) it is 100%. For the compound `CC1(C)CN=C(NN=C(/C=C/c2ccc(C(F)(F)F)cc2)/C=C/c2ccc(C(F)(F)F)cc2)NC1`, the growth was -78.4% (active).

Take `CC1=CC(=O)CCC12CCOC2=O` (stereo unspecified): the growth was 92.9%. Still for that read-out and setting: the figure for `CCCn1cc2c3c(cccc31)[C@H]1C[C@@H](C)CN(C)[C@@H]1C2` is 85.1%. Same read-out and setting: as for `COc1cc(-c2ccc(N)c(OC)c2)ccc1N`, the figure is 110%.

For `O=C(O)c1cc([N+](=O)[O-])cc([N+](=O)[O-])c1`, the growth was 104%. For `ClCc1ccc(Cl)c(Cl)c1`, the growth was 99.6%.

`NC(=O)Oc1cc(OC(N)=O)cc(N(CCCl)CCCl)c1`: the growth is 23.3%. On the same count and under the same terms, as for `CCC(=O)C(CC(C)[N+](C)(C)C)(c1ccccc1)c1ccccc1` (stereo unspecified), the figure is 96.6%; as for `CNC(=O)CCl`, 102%.
